Measurements reported in PubChem BioAssay AID977607 (Broad Institute, 2014).
About 460 (31%) of roughly 1,500 compounds were called active. About 1% were inconclusive and are not listed.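 How the source made its calls: active means curve reaches 40% activation over neutral controls at an AC40 no higher than the top valid tested concentration; inconclusive means no clear call, values can overlap the other calls; inactive means signal moving opposite to the expected increase, and the rest.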 Not all results are given here. Entries with a potency or affinity are not part of this list.

Assay: activators of glucose-dependent insulin secretion, dose response, cell-based, INS-1E, Gaussia luciferase, luminescence, cherry-pick, set 2 (AID 977607);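 further: 0% = median of the plate neutral control wells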
Conditions: INS-1E GLuc insulin secretion reporter, 2-3 h, active compounds read high; at 35 µM, 100% = signal doubled over neutral wells unless noted

Max activation, inactive:
C=CCN=c1sc(C(=O)OC)cc(=O)n1CC=C 27.6% [at 11 µM, 100% = signal doubled over neutral wells]
Cc1ccc(F)cc1-c1nc(NC(C)C)nc2cc(-c3ccccc3)sc12 -27.5% [at 11 µM, 100% = signal doubled over neutral wells]
COc1ccc(CCNC(=O)CN2c3cccc4cccc(c34)S2(=O)=O)cc1OC 39.7%
O=C(Nc1cccnc1)/C(N=Nc1cccnc1)=C(\O)c1ccccc1 -11.7% [at 0.42 µM, 100% = signal doubled over neutral wells]
O=C(NCc1ccccc1)C(c1ccncc1)n1c(=O)c(-c2ccccc2)nc2ccccc21 (stereo unspecified) -12.6% [at 1.2 µM, 100% = signal doubled over neutral wells]
O=C(OC1CCOC1=O)c1cc(-c2ccc(Cl)cc2)nc2ccccc12 (stereo unspecified) 34.2% [at 3.8 µM, 100% = signal doubled over neutral wells]
COc1cc(C)c(C)cc1S(=O)(=O)N1CCCCC1c1cccnc1 (stereo unspecified) 13% [at 1.2 µM, 100% = signal doubled over neutral wells]
CCc1nc2ccc(C(=O)NCCCN(C)C)cn2c1N(C)Cc1ccc(OC)cc1 -28.3% [at 0.046 µM, 100% = signal doubled over neutral wells]
COC(=O)C1=C(C)NC(=S)NC1c1cccc(OC)c1 (stereo unspecified) -19.4% [at 0.046 µM, 100% = signal doubled over neutral wells]
CC1CN(S(=O)(=O)c2cc(C(=O)NC(C)c3cccnc3)ccc2Cl)CC(C)O1 (stereo unspecified) -33%
O=C1c2[nH]nc(-c3ccccc3)c2C(c2ccccc2)N1c1ccccc1 (stereo unspecified) -31.9%
COc1ccccc1CNC(=O)CCNS(=O)(=O)c1ccc2[nH]c(=O)oc2c1 -23% [at 0.015 µM, 100% = signal doubled over neutral wells]
COC(=O)c1cc(S(=O)(=O)NCC2CCN(Cc3cc(C)ccc3C)CC2)c[nH]1 -22.8% [at 11 µM, 100% = signal doubled over neutral wells]
O=C(c1ccco1)N1CCN(C2CN(Cc3ccccc3)S(=O)(=O)C2)CC1 (stereo unspecified) 13.2% [at 0.135 µM, 100% = signal doubled over neutral wells]
Cn1cc(Br)c(C(=O)NNC(=O)c2ccccc2)n1 -8.88% [at 0.015 µM, 100% = signal doubled over neutral wells]
Cc1[nH]n(-c2ccc(Br)cc2)c(=O)c1/C=N/NC(=O)c1ccccc1 -37.8%
O=C(Nc1cccnc1Cl)C1=NN(c2ccccc2)C(=O)CC1 -19.3% [at 0.42 µM, 100% = signal doubled over neutral wells]
C/C=C/Cn1c(N2CCCCCC2)nc2c1c(=O)[nH]c(=O)n2C 53.5%
Cn1c(=O)[nH]c(=O)c2c1nc(N1CCCCC1)n2C/C=N/Nc1ccc(C(=O)O)cc1 40.2% [at 0.0016 µM, 100% = signal doubled over neutral wells]
C[C@@H]1CC2=C(C(=O)OC(C)(C)O2)[C@H](c2ccc(Cl)cc2)O1 -23% [at 0.42 µM, 100% = signal doubled over neutral wells]
Cc1nc2ccccc2c2oc(C(=O)N3CCCC(C)C3)cc12 (stereo unspecified) -8.46% [at 11 µM, 100% = signal doubled over neutral wells]
COc1ccc(CCNC(=O)Cc2ccc3c(c2)OCO3)cc1OC -22.4% [at 0.42 µM, 100% = signal doubled over neutral wells]
CCOC(=O)Cc1csc(NC(=O)c2ccc(OC)c(OC)c2)n1 24.7%
Cc1c(C(=O)N(C)CCc2cnn(C)c2)oc2c(F)cccc12 -14.1% [at 3.8 µM, 100% = signal doubled over neutral wells]
CC(=O)Nc1ccc(S(=O)(=O)Nc2ccc3c(c2)n(C)c(=O)n3C)c(C)c1 -23.1%
CCCCn1c(=O)n(C)c(=O)c2c3c(sc21)COC(C)(C)C3 -17% [at 0.015 µM, 100% = signal doubled over neutral wells]
O=C(NCc1cccnc1)c1cccc(S(=O)(=O)NCc2ccccc2)c1 -24% [at 0.0016 µM, 100% = signal doubled over neutral wells]
COc1ccc(C(=O)Nc2ccccc2C(=O)NCc2cccnc2)cc1OC 42.3% [at 0.42 µM, 100% = signal doubled over neutral wells]
c1ccc(CCN2CCN=C2Nc2ccccc2)cc1 -31.5% [at 0.42 µM, 100% = signal doubled over neutral wells]
CN(C)C=NC(=O)c1ccc(N2CCN(c3ncc(C(F)(F)F)cc3Cl)CC2)cc1 -20.4% [at 11 µM, 100% = signal doubled over neutral wells]
CN(C)c1nc(=NCc2cccs2)ss1 -34.9% [at 11 µM, 100% = signal doubled over neutral wells]
CNC(=O)C1CC(=O)N(c2ccc(OCC(=O)Nc3ccccc3)cc2)C1 (stereo unspecified) -14.9% [at 0.135 µM, 100% = signal doubled over neutral wells]
CCCc1cc(=O)oc2cc(OCC(=O)NC3CCN(Cc4ccccc4)CC3)ccc12 -23.5%
COc1cc2[nH]c3c(Cl)ncnc3c2cc1OC -29.3% [at 3.8 µM, 100% = signal doubled over neutral wells]
O=C(CCc1nc2ccccc2c(=O)[nH]1)NNC(=O)c1cccc(Cl)c1 -14.7% [at 0.015 µM, 100% = signal doubled over neutral wells]
CCCn1c(=O)c(C(=O)NCc2ccccc2)c(O)c2ccccc21 -28%
